Molecules are shown by their SMILES.

Data on 40 compounds can be found in ChEMBL document CHEMBL3988442, “University of Dundee, Small-Polar-MMV Screening Library” (2021).

The first assay deals with T1, Aspartate--tRNA(Asp/Asn) ligase (Mycobacterium tuberculosis (strain ATCC 25618 / H37Rv)) (UniProt P9WFW3).
T1 sequence (whole entry): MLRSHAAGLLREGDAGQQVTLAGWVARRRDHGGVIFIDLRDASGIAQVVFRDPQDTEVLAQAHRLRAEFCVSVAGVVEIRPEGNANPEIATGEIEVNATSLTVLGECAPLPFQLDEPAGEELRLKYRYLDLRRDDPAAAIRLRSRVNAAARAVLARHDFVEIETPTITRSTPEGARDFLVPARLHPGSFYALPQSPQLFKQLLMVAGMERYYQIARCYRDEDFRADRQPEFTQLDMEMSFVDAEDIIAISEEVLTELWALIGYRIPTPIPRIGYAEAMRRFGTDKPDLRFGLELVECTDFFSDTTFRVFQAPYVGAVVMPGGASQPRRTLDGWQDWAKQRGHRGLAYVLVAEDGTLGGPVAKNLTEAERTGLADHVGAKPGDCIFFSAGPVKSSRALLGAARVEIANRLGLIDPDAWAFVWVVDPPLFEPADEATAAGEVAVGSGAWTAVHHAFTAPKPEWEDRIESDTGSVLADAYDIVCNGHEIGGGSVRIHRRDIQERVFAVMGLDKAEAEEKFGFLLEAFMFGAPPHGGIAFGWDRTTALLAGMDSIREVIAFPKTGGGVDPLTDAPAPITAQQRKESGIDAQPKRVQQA
Description: Assay for Asp RNA synthetase-1 from Mycobacterium tuberculosis. In kind it is functional. Particulars: 30 µM. Set-up: scale not given: direction of the effect not stated beside the values.
As to `Cc1oncc1C(=O)N1CCC2(CCN(Cc3ccccn3)C2=O)C1` (stereo not given), the Percent Effect is -2.39%.

Turning to `COc1cccc(COCC(=O)N2CCCC(n3ccnc3C)C2)c1` (stereo not given), the Percent Effect is -4.19%.

`CN(CC(=O)N1CCN(c2ncccn2)CC1)c1ccc(Cl)cn1`: the Percent Effect is -2%.

Turning to `COc1cc(CNC(=O)NCc2c(C)cc(C)[nH]c2=O)ccc1C`, the Percent Effect is -3.59%.

With `O=C(Cc1cccc(F)c1)N1CCCCC1c1ccn2ccnc2n1` (stereo not given), the Percent Effect was -2.63%.

On to `NC(=O)C1CCN(c2nc3nccc(-c4ccccn4)c3c(=O)[nH]2)CC1`, for which the Percent Effect turned out to be 1.02%.

In the case of `CCn1c(Cn2cncn2)nnc1C1CCN(Cc2ccc(C)o2)CC1`, the Percent Effect was -3.48%.

For `CN1CCN(Cc2ccccc2CNC(=O)c2ccc(Br)cc2F)CC1`, the Percent Effect came to 2.64%.

In the case of `COc1ccc(-c2noc(CN3CCc4cncnc4C3)n2)cc1`, the Percent Effect is -0.389%.

As to `NC(=O)c1ccc(S(=O)(=O)NC(=O)COc2ccc3c(c2)CCC3)cc1`, the Percent Effect is -2.01%.

Consider `Cn1cc(C(=O)N2C[C@@H]3COC[C@]3(COCc3cccnc3)C2)cn1`, for which the Percent Effect is -0.306%.

In the case of `O=C(CN1CCOC(Cn2cccn2)C1)Nc1nncs1` (stereo not given), the Percent Effect was -1.58%.

On to `Cc1ccc(CNC(=O)CN2CCCC(Cn3cncn3)C2)s1` (stereo not given), for which the Percent Effect is -2.78%.

On to `COC(=O)C(c1cc(F)ccc1F)N(C)C(=O)c1csnn1` (stereo not given), for which the Percent Effect is 3.92%.

On to `CCn1cc(N2Cc3nc(N4CCN(C)CC4)ncc3C2=O)cn1`, for which the Percent Effect is -1.54%.

With `O=S(=O)(Nc1cnn(C2CCOCC2)c1)c1c(F)cccc1F`, the Percent Effect turned out to be 2.52%.

`CC(C)CCN1CCN(Cc2nc(C3CC3)no2)CC1`: the Percent Effect amounted to 0.0141%.

For `Cn1ccc(CN2CCC(CCc3ccc(O)cc3)CC2)cc1=O`, the Percent Effect is -1.67%.

Take `COc1ccccc1CCN(C)C(=O)NC(C)c1nncn1C` (stereo not given): the Percent Effect is -4.13%.

`Cc1cc(C2CCCN2CC(=O)N(CCC#N)c2ccccc2F)on1` (stereo not given): the Percent Effect was 3.09%.

In the case of `COc1cccc(C(=O)NS(=O)(=O)c2cccc(C#N)c2)c1OC`, the Percent Effect came to 0.0291%.

On to `CC(C(N)=O)S(=O)(=O)Cc1cc(Cl)c2c(c1)OCO2` (stereo not given), for which the Percent Effect is -7.47%.

As to `Cn1ccc2ccc(C(=O)N3CCN(C(=O)N4CCOCC4)CC3)cc21`, the Percent Effect was -0.0331%.

For `O=C(NCc1ccccc1-n1cccn1)N1CCN2CCCCC2C1` (stereo not given), the Percent Effect was -6.8%.

Turning to `COCC1CN(S(C)(=O)=O)Cc2ncn(CC3CC3)c21` (stereo not given), the Percent Effect was -3.82%.

As for `O=C(CN1CCCCC1Cn1cccn1)NC1CCN(C2CC2)CC1` (stereo not given), the Percent Effect turned out to be 1.64%.

With `Cc1noc2ncc(C(=O)NCC3CCOC3)cc12` (stereo not given), the Percent Effect is -2.88%.

As to `Cc1cnc2c(c1NCc1ccncc1)c(=O)n(C)c(=O)n2C`, the Percent Effect is -5.41%.

As to `CN1CCc2c(C#N)c(NCCCN3CCOCC3)n3cnnc3c2C1`, the Percent Effect was found to be 5.9%.

Regarding `CCOC1CCN(C(=O)c2cnn(-c3ccccc3Cl)c2)CC1`, the Percent Effect stood at 2.29%.

In the case of `CN(CC(=O)N1CCC(C(O)c2ccccc2)CC1)c1cnccn1` (stereo not given), the Percent Effect was -0.321%.

Take `CC1CN(C(=O)CN(Cc2ccccc2Br)C2CC2)CCO1` (stereo not given): the Percent Effect came out at 2.59%.

On to `CC1CCN(S(=O)(=O)c2cccn(CC(=O)N3CCOCC3)c2=O)CC1`, for which the Percent Effect is -4.3%.

For `CC1(C)OCC(CNC(=O)c2cnn(-c3ccc(Cl)cc3)c2N)O1` (stereo not given), the Percent Effect turned out to be 2.4%.

On to `O=C1CCSCC(C(=O)N2CCOCC2)N1` (stereo not given), for which the Percent Effect turned out to be 1.64%.

Consider `NC(=O)c1ccc(N2CCCCC2)c(NC(=O)c2cncc(Br)c2)c1`, for which the Percent Effect turned out to be 13.7%.

For `Cn1cc(C[C@H]2[C@H](N3CCOCC3)CCN2C(=O)c2ccco2)cn1`, the Percent Effect is -2.37%.

Take `CNC(=O)CS(=O)(=O)C1CCN(S(=O)(=O)C2CC2)CC1`: the Percent Effect stood at 1.09%.

On to `Cc1csc(C2CCCN(C(=O)c3cnc4n[nH]c(C)c4c3)C2)n1` (stereo not given), for which the Percent Effect turned out to be 0.533%.

Consider `CC(=O)N1CCCN(Cc2csc(-c3ncccn3)n2)CC1`, for which the Percent Effect worked out at 5.15%.

For the next assay, the target named is Shiga toxin 2 (Escherichia coli O157:H7) (UniProt P09385+P09386). Description: E. coli 0.157:H7 Shiga Toxin SOP - stx2 screening assay. In kind it is functional. On the set-up: scale not given: direction of the effect not stated beside the values. Particulars: 30 µM.
As for `Cc1oncc1C(=O)N1CCC2(CCN(Cc3ccccn3)C2=O)C1` (stereo not given), the Percent Effect was -12.9%.

With `COc1cccc(COCC(=O)N2CCCC(n3ccnc3C)C2)c1` (stereo not given), the Percent Effect is -2.47%.

On to `CN(CC(=O)N1CCN(c2ncccn2)CC1)c1ccc(Cl)cn1`, for which the Percent Effect is -0.376%.

As for `COc1cc(CNC(=O)NCc2c(C)cc(C)[nH]c2=O)ccc1C`, the Percent Effect is -4.18%.

As to `O=C(Cc1cccc(F)c1)N1CCCCC1c1ccn2ccnc2n1` (stereo not given), the Percent Effect was -7.82%.

`NC(=O)C1CCN(c2nc3nccc(-c4ccccn4)c3c(=O)[nH]2)CC1`: the Percent Effect is 2.69%.

`CCn1c(Cn2cncn2)nnc1C1CCN(Cc2ccc(C)o2)CC1`: the Percent Effect was 18.7%.

For `CN1CCN(Cc2ccccc2CNC(=O)c2ccc(Br)cc2F)CC1`, the Percent Effect is -9.7%.

`COc1ccc(-c2noc(CN3CCc4cncnc4C3)n2)cc1`: the Percent Effect was -15%.

On to `NC(=O)c1ccc(S(=O)(=O)NC(=O)COc2ccc3c(c2)CCC3)cc1`, for which the Percent Effect came to 13.5%.

On to `Cn1cc(C(=O)N2C[C@@H]3COC[C@]3(COCc3cccnc3)C2)cn1`, for which the Percent Effect is -6.37%.

Regarding `O=C(CN1CCOC(Cn2cccn2)C1)Nc1nncs1` (stereo not given), the Percent Effect is -15.4%.

Consider `Cc1ccc(CNC(=O)CN2CCCC(Cn3cncn3)C2)s1` (stereo not given), for which the Percent Effect was -43.9%.

With `COC(=O)C(c1cc(F)ccc1F)N(C)C(=O)c1csnn1` (stereo not given), the Percent Effect was -19.1%.

On to `CCn1cc(N2Cc3nc(N4CCN(C)CC4)ncc3C2=O)cn1`, for which the Percent Effect was -50.9%.

With `O=S(=O)(Nc1cnn(C2CCOCC2)c1)c1c(F)cccc1F`, the Percent Effect amounted to 1.54%.

`CC(C)CCN1CCN(Cc2nc(C3CC3)no2)CC1`: the Percent Effect is -32%.

Turning to `Cn1ccc(CN2CCC(CCc3ccc(O)cc3)CC2)cc1=O`, the Percent Effect was -46.5%.

`COc1ccccc1CCN(C)C(=O)NC(C)c1nncn1C` (stereo not given): the Percent Effect came to 1.17%.

As for `Cc1cc(C2CCCN2CC(=O)N(CCC#N)c2ccccc2F)on1` (stereo not given), the Percent Effect amounted to 0.491%.

Regarding `COc1cccc(C(=O)NS(=O)(=O)c2cccc(C#N)c2)c1OC`, the Percent Effect came out at 2.55%.

Regarding `CC(C(N)=O)S(=O)(=O)Cc1cc(Cl)c2c(c1)OCO2` (stereo not given), the Percent Effect was found to be 26.2%.

Take `Cn1ccc2ccc(C(=O)N3CCN(C(=O)N4CCOCC4)CC3)cc21`: the Percent Effect turned out to be 7.14%.

Regarding `O=C(NCc1ccccc1-n1cccn1)N1CCN2CCCCC2C1` (stereo not given), the Percent Effect stood at 3.68%.

As to `COCC1CN(S(C)(=O)=O)Cc2ncn(CC3CC3)c21` (stereo not given), the Percent Effect was -1.74%.

For `O=C(CN1CCCCC1Cn1cccn1)NC1CCN(C2CC2)CC1` (stereo not given), the Percent Effect was determined as 4.12%.

For `Cc1noc2ncc(C(=O)NCC3CCOC3)cc12` (stereo not given), the Percent Effect worked out at 16.2%.

For `Cc1cnc2c(c1NCc1ccncc1)c(=O)n(C)c(=O)n2C`, the Percent Effect worked out at 1.78%.

For the compound `CN1CCc2c(C#N)c(NCCCN3CCOCC3)n3cnnc3c2C1`, the Percent Effect came out at 5.95%.

On to `CCOC1CCN(C(=O)c2cnn(-c3ccccc3Cl)c2)CC1`, for which the Percent Effect came to 28.9%.

As to `CN(CC(=O)N1CCC(C(O)c2ccccc2)CC1)c1cnccn1` (stereo not given), the Percent Effect was -9.59%.

Take `CC1CN(C(=O)CN(Cc2ccccc2Br)C2CC2)CCO1` (stereo not given): the Percent Effect is 29.2%.

As to `CC1CCN(S(=O)(=O)c2cccn(CC(=O)N3CCOCC3)c2=O)CC1`, the Percent Effect was -33%.

Regarding `CC1(C)OCC(CNC(=O)c2cnn(-c3ccc(Cl)cc3)c2N)O1` (stereo not given), the Percent Effect came to 47.4%.

With `O=C1CCSCC(C(=O)N2CCOCC2)N1` (stereo not given), the Percent Effect came to 3.97%.

For `NC(=O)c1ccc(N2CCCCC2)c(NC(=O)c2cncc(Br)c2)c1`, the Percent Effect is -52.6%.

Turning to `Cn1cc(C[C@H]2[C@H](N3CCOCC3)CCN2C(=O)c2ccco2)cn1`, the Percent Effect was -0.123%.

For `CNC(=O)CS(=O)(=O)C1CCN(S(=O)(=O)C2CC2)CC1`, the Percent Effect was -3.71%.

Turning to `Cc1csc(C2CCCN(C(=O)c3cnc4n[nH]c(C)c4c3)C2)n1` (stereo not given), the Percent Effect was 21.9%.

Turning to `CC(=O)N1CCCN(Cc2csc(-c3ncccn3)n2)CC1`, the Percent Effect was -13%.
